Bioassay records (PubChem BioAssay)
Shown are actives, neighbours in structure and some others; about 11% of the full set was active somewhere.
HEK293 tox: cytotoxic compounds in HEK 293 cells; HEK 293 viability, ATP luminescence (CellTiter-Glo), 48-72 h; Potency, µM (titrated, usually from 115 µM), most hits filed as inhibitors; 94,000 compounds, 6.6% hits; AID 1345083; note: nearly all actives have a fitted effect of over 60% in size
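CellTiter-Glo luminescence (cellular ATP) was read after 48 or 72 hr of compound exposure at 37 degree Celsius. Cells were HEK 293 plated at 250 cells/well.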
NPR1 antag: antagonists of human natriuretic peptide receptor Npr1 | HEK293 hNpr1 GloSensor cGMP, ANP-stimulated luminescence | AID 1347048 | Potency, µM (series often up to 46.3 µM), actives largely listed as inhibitors | P16066 | 76,000 compounds, 1.6% hits; calls by dose curve; note: nearly all actives have a fitted effect of over 60% in size
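Compound pre-incubated 30 min at room temperature on GloSensor-loaded HEK293 cells stably carrying hNpr1 and the pGS-40F cGMP biosensor. Stimulation uses hNppA at 0.1 nM final; luminescence is taken at baseline and 20 min post-agonist.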
3T3 cytotox: NIH 3T3 cell cytotoxicity. NIH 3T3 viability, CellTiter-Glo ATP luminescence, 48-72 h. Potency, µM (highest dose often 96.7 µM), hits mostly inhibitors. 94,000 compounds, 4.3% hits. AID 1345082; note: nearly all actives have a fitted effect of over 55% in size
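NIH 3T3 cells at 400 cells/well received 23 nL of compound by pintool and were incubated 48 or 72 h at 37 °C. Viability was read as ATP-coupled CellTiter-Glo luminescence.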
Luciferase inh: inhibitors of firefly (Photinus pyralis) luciferase. Potency, µM (top dose mostly 115 µM), actives largely listed as inhibitors. 76,000 compounds, 2.5% hits. P08659. purified P. pyralis luciferase, luminescence, biochemical. AID 1347043; note: nearly all actives have a fitted effect of over 65% in size
Target sequence (P08659 whole entry, looked up): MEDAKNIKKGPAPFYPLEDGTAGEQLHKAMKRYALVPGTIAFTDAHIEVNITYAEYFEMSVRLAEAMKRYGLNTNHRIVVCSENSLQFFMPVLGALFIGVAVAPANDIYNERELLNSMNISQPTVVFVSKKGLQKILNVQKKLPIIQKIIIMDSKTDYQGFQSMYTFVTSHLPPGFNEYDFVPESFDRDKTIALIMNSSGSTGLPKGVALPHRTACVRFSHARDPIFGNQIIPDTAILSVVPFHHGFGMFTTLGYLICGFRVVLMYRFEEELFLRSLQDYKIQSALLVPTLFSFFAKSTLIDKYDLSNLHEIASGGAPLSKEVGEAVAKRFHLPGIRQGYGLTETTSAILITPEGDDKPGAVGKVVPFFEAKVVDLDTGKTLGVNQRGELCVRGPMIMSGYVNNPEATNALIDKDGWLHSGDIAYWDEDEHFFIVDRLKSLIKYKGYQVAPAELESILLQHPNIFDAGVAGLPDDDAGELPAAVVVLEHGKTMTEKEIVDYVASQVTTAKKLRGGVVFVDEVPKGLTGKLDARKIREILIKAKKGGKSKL
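Cell-free enzyme assay, 10nM P. pyralis luciferase, luciferin and ATP each at 10uM. Inhibition profiled over a 6-point titration, read as luminescence.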
Each line names hits and unclear results; the compound was inactive in the other large screens; ! = not active in a repeat. Unless noted, calls come from the whole dose curve; as a rule, active = well fitted curve in the direction sought with a large enough effect; inconclusive = small, poorly fitted or top-dose-only effect, or another doubt; inactive = no such curve, though single readings can be large; an effect the other way counts as inactive or inconclusive.

c1ccc2c(c1)COC1(CCNC1)CN2CC1CCCC1 (stereo not drawn)	HEK293 tox 50µM, 3T3 cytotox 35µM (no result: NPR1 antag, Luciferase inh)
O=C(O)c1cccc(-c2n[nH]c3c2CC(=O)N(CCOc2ccccc2)C3)c1	3T3 cytotox inconclusive
Cc1noc(C)c1-c1cc2cc(CO)oc2c(NCC2CCOCC2)n1	HEK293 tox inconclusive, 3T3 cytotox 22.4µM
CO[C@H]1C[C@@H](O)C12CCN(C(=O)CCc1ccc(-c3cccs3)o1)CC2	HEK293 tox 25.1µM, NPR1 antag inconclusive, 3T3 cytotox inconclusive
Cc1ccc(C#N)c(N2CCC3(CC2)CC(c2ccccc2)C(=O)N3C)n1 (stereo not drawn)	HEK293 tox inconclusive, 3T3 cytotox inconclusive
Cc1nc(NC(=O)C2CC(=O)N(c3n[nH]c4cccc(F)c34)C2)sc1C (stereo not drawn)	HEK293 tox inconclusive
O=C(c1cccc2c1CCN2C(=O)Nc1ccccc1)N1CCN(c2ccccc2)CC1	HEK293 tox inconclusive, Luciferase inh 28µM
CC(=O)N1CC2(CCCN(CC3CC3)C2)Cc2ccccc21 (stereo not drawn)	none (no result: NPR1 antag, Luciferase inh)
O=[S+]1([O-])NC2(CCCN(Cc3ccccc3C(F)(F)F)C2)CNc2ccccc21 (stereo not drawn)	HEK293 tox 45µM, 3T3 cytotox inconclusive
Cc1ccc2nc(CO[C@H]3CN(C(=O)C4CC4)C[C@H]3F)[nH]c2c1	Luciferase inh 28µM
CN1c2cc(C(=O)Nc3ccc(S(N)(=O)=O)cc3)ccc2C(=O)N2CCCCC21 (stereo not drawn)	none
CN1C[C@@H](NS(=O)(=O)c2ccc(Cl)cc2)C[C@H]1c1nc(-c2ccc(F)cc2)no1	HEK293 tox inconclusive, 3T3 cytotox inconclusive, Luciferase inh 39.8µM
CN(Cc1ccc(F)cc1)c1ccc2ncc(Nc3ccc(CCO)cc3)n2n1	HEK293 tox inconclusive, 3T3 cytotox 22µM
CSc1cccc(NC(=O)Cn2c(-c3ccc(F)cc3)nc(C)c(CCO)c2=O)c1	HEK293 tox 32µM, 3T3 cytotox inconclusive
CC(C)(C)c1ccc(CN2CC3(COCC2=O)CN(c2ccccc2)C3)cc1	HEK293 tox inconclusive, 3T3 cytotox 79µM
COc1ccc(-c2cn3cc(C(=O)NCCc4ccccc4)nc3s2)cc1	none (no result: NPR1 antag, Luciferase inh)
NC(=O)Nc1ccc(S(=O)(=O)NCc2cc3n(n2)CCCNC3)cc1	none
CCOC(=O)C1CCCN(C(=O)C2CC(c3ccccc3)CN(C(=O)c3cccc(F)c3)C2)C1 (stereo not drawn)	HEK293 tox inconclusive, 3T3 cytotox inconclusive
CC1(c2ccccc2)N(Cc2ncccn2)C(=O)OC12CCN(C(=O)Cc1ccc(Cl)cc1)CC2 (stereo not drawn)	3T3 cytotox inconclusive
CCN(CC1CCN(C2CCN(C)CC2)CC1)C(=O)c1ccc(-c2ccccc2)cc1	HEK293 tox 22µM, 3T3 cytotox 28µM
CCc1nc2c(c(-c3ccc(O)cc3)n1)CCN(Cc1ccccc1OC)CC2	HEK293 tox inconclusive, 3T3 cytotox inconclusive
CC1(c2ccccc2)N(Cc2ccccc2F)C(=O)OC12CCN(c1cccnc1)CC2 (stereo not drawn)	HEK293 tox 89.1µM, 3T3 cytotox 89.1µM
COc1ccc([S+](=O)([O-])N2CCC3(CC2)OCCN(CCc2ccccc2)C3=O)cc1	HEK293 tox inconclusive, 3T3 cytotox inconclusive
CCNC(=O)N1CCC(Oc2ccc(-c3noc(-c4ccccc4)n3)cc2)C1 (stereo not drawn)	HEK293 tox 18µM, 3T3 cytotox inconclusive (no result: NPR1 antag, Luciferase inh)
CN1CCN(C(=O)c2cc(-c3ccc(Cl)cc3Cl)nc3c2cnn3C)CC1	none (no result: NPR1 antag, Luciferase inh)
CCC(CC)C(=O)NC[C@@H]1C=C(C)[C@H](Cc2nc3ccc(C)cc3[nH]2)C[C@H]1C(C)C	HEK293 tox 63.1µM, 3T3 cytotox inconclusive
CCCN1C(=O)CCc2cc(NC(=O)c3ccc4c(c3)OCO4)ccc21	HEK293 tox 45µM, 3T3 cytotox inconclusive, Luciferase inh 32µM
Fc1ccc(-c2cn[nH]c2C2CCCNC2)cc1 (stereo not drawn)	none
O=C(Nc1cccc(F)c1)c1cc2n(n1)CC(c1ccc(Br)cc1)OC2 (stereo not drawn)	HEK293 tox inconclusive, 3T3 cytotox inconclusive, Luciferase inh inconclusive
CCCc1nc(-c2nc(C3CCOC3)no2)cs1 (stereo not drawn)	Luciferase inh 28µM
Cc1cccc(NC(=O)CC2CCCN(c3cnn(CC4CC4)c(=O)c3)C2)c1 (stereo not drawn)	HEK293 tox inconclusive, 3T3 cytotox 25µM
O=C(c1cnc2n1CCN(CCc1ccccc1)CC2)N1CCC(c2ccccc2)CC1	HEK293 tox 79.4µM, NPR1 antag inconclusive, 3T3 cytotox inconclusive
CC(=O)Nc1cccc(-c2cc3c(ccn3CC3CCN(C)CC3)c(N3CCOCC3)n2)c1	3T3 cytotox inconclusive
O=C1NCCOCCCN(C(=O)Nc2ccccc2)[C@H]2CCCC[C@@H]12	none
CCc1[nH]c2c(CNC(=O)c3n[nH]c4c3CCC4)cc(C)cc2c1C	HEK293 tox 35.5µM, 3T3 cytotox 35.5µM
CSc1ccc(-c2noc(-c3ncn4c3COC(c3ccc(F)cc3)C4)n2)cc1 (stereo not drawn)	HEK293 tox 32µM, 3T3 cytotox 25µM
Cc1ccccc1-c1noc(CNCc2nc3ccc(Cl)cc3[nH]2)n1	HEK293 tox 79µM, 3T3 cytotox inconclusive
CCOc1ccc(CC(=O)NC2CCCN(c3cc(-c4ccc(F)cc4)[nH]n3)C2)cc1OCC (stereo not drawn)	HEK293 tox inconclusive, 3T3 cytotox inconclusive
CN1C(=O)[C@@H]2C[C@@H](CN2C(=O)CCC(=O)O)Oc2ccccc21	none
CCCCn1c(=O)c(C(=O)N2CCN(c3ncccn3)CC2)nc2cccnc21	none (no result: NPR1 antag, Luciferase inh)
Cc1ccc(CNC(=O)c2ccc3c(c2)CN(CC2=Cc4ccccc4OC2)CCO3)cc1	HEK293 tox 28.2µM, NPR1 antag inconclusive, 3T3 cytotox inconclusive
CC1(c2cccnc2)N(Cc2ccccc2)C(=O)OC12CCN(C(=O)COc1ccccc1)CC2 (stereo not drawn)	3T3 cytotox 32µM
COc1cc(NC(=O)C2CCN(C(=O)c3ncn4c3COC(c3ccccc3)C4)CC2)cc(OC)c1 (stereo not drawn)	Luciferase inh 25µM
c1ccc(-c2nc3ncccc3[nH]2)nc1	HEK293 tox inconclusive, 3T3 cytotox inconclusive
CC(C)N(C)C(=O)Cn1ncc(N(C)CCc2ccccc2)cc1=O	none
CC(C)(Oc1nn(Cc2cccc(Cl)c2)c2ccccc12)C(=O)NCC[S+](C)(=O)[O-]	HEK293 tox inconclusive, NPR1 antag inconclusive, 3T3 cytotox inconclusive
CC1=C[C@@H](CNC(=O)c2ccc(C#N)cc2)[C@H](C(C)C)C[C@H]1Cc1nnc(-c2ccncc2)o1	HEK293 tox inconclusive, NPR1 antag inconclusive, 3T3 cytotox inconclusive
CC(C)CCN1CCC2(CC1)COc1ccccc1NC2=O	none
COc1cccc(CC(=O)N2[C@@H]3CC[C@H]2CC(NC(=O)c2ccc(F)cc2)C3)c1 (stereo partly drawn)	none
O=C(NCCCN1CCOCC1)c1cccc2c1CCN2C(=O)Nc1ccc(F)cc1	Luciferase inh 25µM
CN(Cc1ccccc1)[C@@H]1C[C@@H]2CO[C@H](c3ccccc3)C[C@@H]2C1	HEK293 tox inconclusive (no result: NPR1 antag, Luciferase inh)
CC(C)(C)c1csc(NC(=O)C2CC(=O)N(c3n[nH]c4cccc(F)c34)C2)n1 (stereo not drawn)	HEK293 tox 45µM, 3T3 cytotox inconclusive
CCOCC(=O)N1CCC2(CC1)CC(CO)N(C(=O)c1ccccc1)C2 (stereo not drawn)	none (no result: NPR1 antag, Luciferase inh)
C[C@H]1CCCN1C(=O)c1nnc(COc2ccc(C#N)cc2)n1-c1ccccc1	3T3 cytotox 35µM
CSc1ccc(NC(=O)c2ccc3c(c2)N(C)C2CCCCN2C3=O)cc1 (stereo not drawn)	HEK293 tox inconclusive, 3T3 cytotox inconclusive, Luciferase inh 45µM
